Experiment [1] in a line: High-throughput drug toxicity screening in the BPDCN cell line Cal-1 (AID 1224825; call rule not given here). To be noted: Cal-1 BPDCN cell viability, qHTS; at 45.8 µM (top of the series). In a few lines: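 Viability of the BPDCN line Cal-1 is measured as ATP-based luminescence (CellTiter-Glo) following 48 h incubation with compounds. Percent activity uses DMSO-treated wells as 100% and 9.2 uM bortezomib as 0%.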
In general terms: In qHTS, concentration-response curves come from the screen itself.

Experiment [2] in a line: qHTS assay for measurement of the activity of small molecule inhibitors on Zika virus induced Caspase-3 activity in human iPSC derived neural progenitor cells (hNPCs) (AID 1224857). Also: nearly all actives have a fitted effect of over 65% in size. Also: potency is read from the fitted curve at half-maximal effect. In a few lines:
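Zika virus (2 FFU/cell) infection of human iPSC-derived NPCs, 6 h, following 1 h compound preincubation. Read-out: Caspase-Glo 3/7 luminescence.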

A short description of experiment [3]: qHTS assay for measurement of the activity of small molecule inhibitors on Zika virus induced Caspase-3 activity in human astrocytoma cells (AID 1224859).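 Also: plate controls were ZIKV-infected untreated cells for no effect and uninfected cells for full effect.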 In a few lines: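 Caspase activation in ZIKV-infected SNB-19 cells (2 FFU/cell, 6 h) measured by Caspase-Glo 3/7 luminescence after 30 min RT; compound pre-incubated 1 h; normalised to uninfected and infected controls.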

Experiment [4] in a line: qHTS Screen of the MIPE 4.0 Collection Against Ewings Sarcoma (RDES) (AID 1259252). Also: nearly all actives have a fitted effect of over 35% in size. Also: potency is read from the fitted curve at half-maximal effect. In a few lines:
(§1)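 Measured: ATP luminescence (CellTiter-Glo) 10 min after reagent addition, following 48 h drug treatment. Relative luciferase units converted to percent activity, with no-cell wells as full and DMSO wells as zero inhibition.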

Experiment [5] in a line: qHTS Screen of the MIPE 4.0 Collection Against Ewings Sarcoma (TC71) (AID 1259253). Also: nearly all actives have a fitted effect of over 40% in size. Also: potency is read from the fitted curve at half-maximal effect. In a few lines: as §1
The nature of experiment [6]: qHTS Screen of the MIPE 4.0 Collection Against Ewings Sarcoma (EW8) (AID 1259255). Also: nearly all actives have a fitted effect of over 35% in size. Also: potency is read from the fitted curve at half-maximal effect.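 As to viability: 100% = DMSO-treated cells and 0% = medium-only wells without cells.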 In a few lines: as §1
A short description of experiment [7]: qHTS Screen of the MIPE 4.0 Collection Against Ewings Sarcoma (TC32) (AID 1259256). Also: nearly all actives have a fitted effect of over 45% in size. Also: potency is read from the fitted curve at half-maximal effect. In a few lines: as §1
A short description of experiment [8]: qHTS assay to identify small molecule inhibitors of chordoma cells - UCH-1 (AID 1259355). Also: nearly all actives have a fitted effect of over 55% in size. Also: potency is read from the fitted curve at half-maximal effect. In outline: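 A 48hr growth-inhibition format: each drug tested at 15 concentrations together with added auranofin, camptothecin, doxorubicin, rubitecan and topotecan, with cell viability quantified as CellTiter-Glo luminescence.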
The nature of experiment [9]: qHTS assay to identify small molecule inhibitors of chordoma cells - UCH-2 (AID 1259356). Also: potency is read from the fitted curve at half-maximal effect.
The nature of experiment [10]: Identifying Small Molecule Inhibitors of Pancreatic Cancer Stem Cells (A2780, Spheroid) (AID 1259357). Also: potency is read from the fitted curve at half-maximal effect.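 Also: spheroids pre-formed over 14 days in stem cell medium on hydrogel; compound exposure lasted 48 h before the ATP luminescence read.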 To be noted: Potency: A2780 spheroid viability. In a few lines:
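Spheroids grown 14 days in stem cell media on hydrogel-coated nonadherent plates; 2D lines seeded directly. Compounds added after 4 h attachment, 48 h at 37C, 5% CO2; CellTiter-Glo luminescence normalized to DMSO (no inhibition) and no-cell wells (full inhibition).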

Molecules are shown by their SMILES. “And” between values parts separate entries of the source, which are not always exact repeats. Equal entries are not always repeated. Results filed as inconclusive are left out. The source made the active and inactive calls. Unless noted, calls follow the shape of the dose curve; as a rule, active = well fitted curve in the direction sought with a large enough effect; inconclusive = small, poorly fitted or top-dose-only effect, or another doubt; inactive = no such curve, though single readings can be large; an effect the other way counts as inactive or inconclusive.

For `Cc1cccc(C)c1NC(=O)CN1CCCC1=O`, the viability (% of control) in experiment [1] came out at 110%. Further, the Potency entry in experiment [2], in experiment [4], in experiment [5] and in experiment [6] was “inactive” throughout. For the same molecule, in experiment [3], the molecule was classed as inactive.
In the case of `C[C@@H]1O[C@@H](O[C@H]2C[C@@H](O)[C@]3(CO)[C@H]4[C@H](O)C[C@]5(C)[C@@H](C6=CC(=O)OC6)CC[C@]5(O)[C@@H]4CC[C@]3(O)C2)[C@H](O)[C@H](O)[C@H]1O`, the viability (% of control) in experiment [1] was found to be 3.79%. Moreover, the Potency result in [2] was “inactive”. Besides, the result in [3] was inactive. For the same molecule, the Potency is 0.0833 µM (active) in experiment [4]; 0.0418 µM (active) in experiment [5]; 0.0372 µM (active) in experiment [6]; 0.059 µM (active) in [7]; 158 nM (active) and 63.1 nM (active) in experiment [8]; 65.1 nM (active) and 51.7 nM (active) in experiment [9].
Turning to `CC1=C2C[C@@H]3[C@@H](CC=C4C[C@@H](O)CC[C@@]43C)[C@@H]2CC[C@]12O[C@H]1C[C@H](C)CN[C@H]1[C@H]2C`, the viability (% of control) in experiment [1] amounted to 116%. Moreover, the Potency result in experiment [2] and in experiment [4] was “inactive” each time. The result in experiment [3] was inactive.
Take `Cn1cc(C2=C(c3cn(C4CCN(Cc5ccccn5)CC4)c4ccccc34)C(=O)NC2=O)c2ccccc21`: the viability (% of control) in experiment [1] is 14.5%. Besides, the Potency result in experiment [2] is “inactive”. For the same molecule, the call in experiment [3] was inactive. For the same molecule, the Potency in experiment [5] was 6.62 µM (active); in experiment [6] it was 10.5 µM (active); in experiment [7], 8.33 µM (active).
`COC1(CS(=O)c2ccccc2)CCN(CCc2c[nH]c3ccc(F)cc23)CC1` (centres undefined): the viability (% of control) in experiment [1] amounted to 80.6%. Further, the Potency in [2] was 20.9 µM (active); in experiment [5] it was 5.9 µM (active). The outcome in [3] was inactive.
For the molecule `CN1CCN(C(=O)O[C@H]2c3nccnc3C(=O)N2c2ccc(Cl)cn2)CC1`, the viability (% of control) in [1] was 135%. Moreover, the Potency result in experiment [2], in experiment [5], in [6], in experiment [7], in experiment [8] and in experiment [9] was “inactive” in each case. Besides, in experiment [3], the molecule was classed as inactive.
`Fc1ccc(C(OCCN2CCN(CCCc3ccccc3)CC2)c2ccc(F)cc2)cc1`: the viability (% of control) in experiment [1] amounted to 3.89%. Moreover, the Potency entry in experiment [2] is “inactive”. The result in experiment [3] was inactive. Also, the Potency in [5] is 18.7 µM (active); in experiment [6], 20.9 µM (active); in experiment [7], 26.4 µM (active); in [8] it was 31.6 µM (active).
`Cn1c(CCCC(=O)O)nc2cc(N(CCCl)CCCl)ccc21`: in experiment [1], the viability (% of control) came out at 6.62%. Also, the Potency result in experiment [2], in experiment [7], in [8], in [9] and in [10] was “inactive” in each case. The molecule was called inactive in experiment [3]. For the same molecule, in experiment [4], the Potency was 26.4 µM (active).
For `CC(C)=CCOc1c2occc2cc2ccc(=O)oc12`, the Potency entry in experiment [2] is “inactive”. For the same molecule, the outcome in experiment [3] was inactive.
For the molecule `Cc1cc(SCc2sc(-c3ccc(C(F)(F)F)c(F)c3)nc2C)ccc1OCC(=O)O`, the viability (% of control) in experiment [1] was found to be 109%. For the same molecule, the Potency in experiment [5] was 23.5 µM (active).
As to `CCC1C(=O)OCC1Cc1cncn1C` (centres undefined), the Potency result in experiment [2] was “inactive”.
For `COc1ccc(C(CN(C)C)C2(O)CCCCC2)cc1` (centres undefined), in experiment [1], the viability (% of control) came to 107%. For the same molecule, the Potency entry in experiment [2], in experiment [5], in experiment [8] and in experiment [9] was “inactive” throughout. Also, the outcome in experiment [3] was inactive. For the same molecule, the Potency in experiment [6] was 26.4 µM (active).
Take `C[C@@H]1[C@@H](CC(C[C@H]2O[C@@H]3O[C@]4(C)CC[C@@H]5[C@H](C)CC[C@@H]([C@H]2C)[C@@]35OO4)C[S+](=O)([O-])c2ccc(COC(=O)N(C)C)cc2)O[C@@H]2O[C@]3(C)CC[C@H]4[C@H](C)CC[C@@H]1[C@@]24OO3` (some centres undefined): in experiment [1], the viability (% of control) was 13.4%. Moreover, the Potency entry in experiment [2] was “inactive”. Further, in experiment [3], the call was inactive. Also, the Potency in experiment [4] was 0.418 µM (active); in [5] it was 0.332 µM (active); in experiment [6], 0.264 µM (active); in [7] it was 0.469 µM (active); in experiment [10], 0.059 µM (active).
As to `COC[C@H]1OC(=O)c2coc3c2[C@@]1(C)C1=C(C3=O)C2CCC(=O)[C@@]2(C)C[C@H]1OC(C)=O` (some centres undefined), in experiment [2], the Potency result is “inactive”. The outcome in [3] was inactive.
In the case of `FC(F)(F)c1cccc(C2=CCN(CCc3ccc4ccccc4c3)CC2)c1`, the Potency entry in experiment [2], in experiment [8] and in experiment [9] was “inactive” throughout. In addition, in experiment [3], the result was inactive.
As for `C=C1CC[C@@]2(O)[C@H]3Cc4ccc(O)c5c4[C@@]2(CCN3CC2CC2)[C@H]1O5`, the Potency result in experiment [2], in experiment [8] and in experiment [9] was “inactive” each time. For the same molecule, the outcome in experiment [3] was inactive.
`CC[C@@H](CO)NC(=O)[C@@H]1C=C2c3cccc4[nH]cc(c34)C[C@H]2N(C)C1`: the Potency result in experiment [2], in [8] and in experiment [9] was “inactive” throughout. Besides, the result in [3] was inactive.
With `NCC(O)c1ccc(O)cc1` (centres undefined), the Potency entry in experiment [2], in experiment [8] and in [9] was “inactive” in each case. In addition, in [3], the molecule was classed as inactive.
For the molecule `CC1OC(C)OC(C)O1` (centres undefined), the Potency entry in experiment [2], in experiment [8] and in experiment [9] was “inactive” each time. In experiment [3], the call was inactive.
In the case of `CC(C)(C)CC(C)(C)c1ccc(O)cc1`, the Potency result in experiment [2], in experiment [8] and in experiment [9] was “inactive” throughout. In addition, the result in experiment [3] was inactive.
Turning to `CO[C@]12CC[C@@]3(C[C@@H]1[C@](C)(O)C(C)(C)C)[C@@H]1Cc4ccc(O)c5c4[C@@]3(CCN1CC1CC1)[C@H]2O5`, the Potency entry in experiment [2] was “inactive”. Also, in experiment [3], the molecule was called inactive.
Consider `Oc1ccccc1-c1ccccc1`, for which the Potency entry in [2], in experiment [8] and in [9] was “inactive” throughout. In addition, in experiment [3], the result was inactive.

These data come from PubChem BioAssay (NCATS).
